Reference: PubChem BioAssay (Tox21)
Results filed as inconclusive are left out. A call without a number means that no potency is given here. Activity calls are given as the source filed them. Unless noted, calls come from the whole dose curve; as a rule, active = well fitted curve in the direction sought with a large enough effect in the repeat runs; inconclusive = weak or mixed curves; inactive = no such curve, though single readings can be large; an effect the other way counts as inactive or inconclusive.

What was measured:
[1] = qHTS assay to identify small molecule antagonists of the sonic hedgehog signaling (Shh) pathway (AID 1259369; calls by dose curve; note: nearly all actives have a fitted effect of over 45% in size; note: potency is the fitted concentration of half-maximal effect)
In short: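 Antagonist mode: compound added to 3T3 Gli1-Luc cells followed by conditioned-medium stimulation, 24 h at 37 C, 5% CO2. Inhibition taken as loss of Gli1-driven luciferase luminescence.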

[2] = molecular target: Estrogen receptor beta (Homo sapiens) (UniProt Q92731); experiment: qHTS assay to identify small molecule agonists of the estrogen receptor beta (ER-beta) signaling pathway (AID 1259377; active = well fitted activation curve with a large enough effect in the signal ratio in the repeat runs, not every such curve was filed as active; the % refers to the signal ratio)
In short: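 A UAS-controlled beta-lactamase reporter in ER-beta-UAS-bla HEK293T cells reports receptor activation. Compounds act for 16 hr at 37C in 2% charcoal-stripped serum, and a FRET substrate is read by fluorescence after 2 hours.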

[3] = molecular target: Estrogen receptor beta (Homo sapiens) (UniProt Q92731); experiment: qHTS assay to identify small molecule antagonists of the estrogen receptor beta (ER-beta) signaling pathway (AID 1259378; active = well fitted inhibition curve with a large enough effect in the signal ratio in the repeat runs, not every such curve was filed as active; the % refers to the signal ratio; note: potency is the fitted concentration of half-maximal effect)
In short: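 ER-beta-UAS-bla HEK293T cells in 2% charcoal-stripped FBS medium treated with compound plus 1nM final 17-beta-estradiol for 16 hr at 37C. Beta-lactamase reporter read by FRET substrate fluorescence after 2 hours at room temperature.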

[4] = qHTS assay to identify small molecule agonists of the androgen receptor (AR) signaling pathway in the presence of an antagonist - cell viability counter screen (AID 1259379); note: nearly all actives have a fitted effect of over 25% in size; note: potency is the fitted concentration of half-maximal effect
In short: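 Cytotoxicity counter-screen run in the same wells as the nilutamide-challenged (3.0 µM final) AR agonist assay in MDA-kb2 cells. Compounds tested at 15 concentrations for 16 h, 37 °C without CO2; CellTiter-Fluor fluorescence read.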

[5] = qHTS assay to identify small molecule agonists of the estrogen receptor beta (ER-beta) signaling pathway - cell viability counter screen (AID 1259380); note: nearly all actives have a fitted effect of over 30% in size; note: potency is the fitted concentration of half-maximal effect
In short: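 Cell viability counter screen: CellTiter-Glo luminescence (30 min, room temperature) measured in the same wells as the beta-lactamase readout, after 16 hr compound exposure at 37C of ER-beta-bla HEK293T cells in 2% charcoal-stripped FBS medium.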

[6] = qHTS assay to identify small molecule antagonists of the estrogen receptor beta (ER-beta) signaling pathway - cell viability counter screen (AID 1259382); note: series mostly up to about 92 µM; nearly all actives have a fitted effect of over 55% in size
In short: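 Cytotoxicity was measured in the same wells by CellTiter-Glo luminescence after 30 min at room temperature. Cells were ER-beta-bla HEK293T in charcoal-stripped serum, given compound together with 1 nM E2 and incubated 16 h at 37C.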

[7] = qHTS assay to identify small molecule agonists or antagonists of the thyroid stimulating hormone receptor (TSHR) signaling pathway - wild type cell line counter screen (AID 1259384; calls by dose curve)
In short: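 Wild-type Hek293 cells, 800/well, 18 h at 37C, then compound with Ro20-1724 for 30 min RT. cAMP by HTRF (cAMP-d2/anti-cAMP cryptate), 1 h RT, fluorescence read. 15 concentrations, triplicates.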

[8] = molecular target: Thyrotropin receptor (Homo sapiens) (UniProt P16473); experiment: qHTS assay to identify small molecule antagonists of the thyroid stimulating hormone receptor (TSHR) signaling pathway (AID 1259385; calls by dose curve; note: nearly all actives have a fitted effect of over 20% in size)
In short: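 TSHR-HEK293 cells (800/well) plated 18 h, then compounds with Ro20-1724 and TSH at 1.5 ng/mL final, 30 min at room temperature. cAMP quantified by HTRF (cAMP-d2/anti-cAMP-cryptate, 1 h); 15 concentrations in triplicate.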

[9] = qHTS assay to identify small molecule agonists of the estrogen receptor alpha (ER-alpha) signaling pathway in the presence of an antagonist - cell viability counter screen (AID 1259386); note: nearly all actives have a fitted effect of over 30% in size; note: potency is the fitted concentration of half-maximal effect
In short: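 Compounds tested at 15 concentrations for 22 h at 37C alongside 10.0nM (final) ICI-182,780 antagonist, in VM7Luc4E2 cells grown in phenol red-free, charcoal-stripped medium. Viability read by CellTiter-Fluor fluorescence after 1 h reagent incubation.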

[10] = molecular target: Progesterone receptor (Homo sapiens) (UniProt P06401); experiment: qHTS assay to identify small molecule agonists of the progesterone receptor (PR) signaling pathway (AID 1346784; calls by dose curve; note: nearly all actives have a fitted effect of over 30% in size)
In short: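 Agonist mode, quantitative HTS format in a HEK 293T line expressing a UAS-controlled beta-lactamase reporter; 16 hr compound exposure at 37C in 2% charcoal-stripped FBS, then LiveBLAzer B/G FRET fluorescence.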

[11] = molecular target: Progesterone receptor (Homo sapiens) (UniProt P06401); experiment: qHTS assay to identify small molecule antagonists of the progesterone receptor (PR) signaling pathway (AID 1346795; active = well fitted inhibition curve with a large enough effect in the signal ratio in the repeat runs, not every such curve was filed as active; the % refers to the signal ratio; note: potency is the fitted concentration of half-maximal effect)
In short: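 HEK293T PR-UAS-bla reporter cells in charcoal-stripped serum (2%) received compound after a 6 hr settling period, followed by R5020 agonist at 1 nM final; 16 hr incubation preceded the FRET substrate step and fluorescence measurement.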

[12] = qHTS assay to identify small molecule antagonists of the progesterone receptor (PR) signaling pathway - cell viability counter screen (AID 1346798); note: series mostly up to about 92 µM; nearly all actives have a fitted effect of over 50% in size
In short: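 Same-well multiplex: after 16 hr at 37C with compound and R5020 stimulation, HEK293T cells carrying a UAS-bla reporter received LiveBLAzer substrate (2 hr RT), then CellTiter-Glo (30 min RT) for luminescent viability.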

[13] = qHTS assay to identify small molecule agonists of the progesterone receptor (PR) signaling pathway - cell viability counter screen (AID 1346799; calls by dose curve; note: nearly all actives have a fitted effect of over 45% in size; note: potency is the fitted concentration of half-maximal effect)
In short: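 Counter screen for cytotoxicity: compound-treated PR-UAS-bla HEK293T cells (16 hr, 37C, 5% CO2) were assayed with CellTiter-Glo, luminescence measured after 30 min at room temperature.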

[14] = qHTS assay to identify small molecule antagonists of the TGF-beta/Smad signaling pathway - cell viability counter screen (AID 1346824); note: nearly all actives have a fitted effect of over 50% in size
In short: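 SBE-bla HEK 293T cells, incubated overnight, then compound plus 0.25 ng/mL TGF-beta1 (stock added) for 5 hr at 37 C. Viability was read in the same wells by CellTiter-Glo luminescence after 30 min at room temperature.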

[15] = qHTS assay to identify small molecule agonists of the TGF-beta/Smad signaling pathway - cell viability counter screen (AID 1346829); note: top concentration of the series differs between compounds; nearly all actives have a fitted effect of over 45% in size
In short: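 In parallel with the Smad reporter read, viability of HEK 293T cells stably carrying SBE-bla is quantified by ATP luminescence following 5 hr compound treatment.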

[16] = qHTS assay to identify small molecule agonists of the TGF-beta/Smad signaling pathway (AID 1346859; active = well fitted activation curve with a large enough effect in the signal ratio in the repeat runs, not every such curve was filed as active; the % refers to the signal ratio; note: series mostly up to about 77 µM)
In short: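 Smad-responsive beta-lactamase reporter cells (HEK 293T) received compounds from DMSO stocks after overnight attachment, were incubated 5 hr, then treated 2 hr with FRET substrate before dual-emission fluorescence measurement (405 nm excitation).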

[17] = molecular target: Thyrotropin-releasing hormone receptor (Homo sapiens) (UniProt P34981); experiment: qHTS assay to identify small molecule antagonists of the thyrotropin-releasing hormone receptor (TRHR) signaling pathway (AID 1346877; active = well fitted inhibition curve with a large enough effect in the repeat runs, not every such curve was filed as active; note: series mostly up to about 51 µM)
In short: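 Antagonist mode: after a 5 min room-temperature compound exposure, cells were stimulated with 1 nM (final) TRH. Dye-loaded TRHR-HEK293 cells were used, and calcium-dependent fluorescence was followed for 3 min, with 15-point titrations run in triplicate.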

[18] = molecular target: Androgen receptor (Homo sapiens) (UniProt P10275); experiment: qHTS assay to identify small molecule agonists of the androgen receptor (AR) signaling pathway in the presence of an antagonist (AID 1259381; calls by dose curve; note: nearly all actives have a fitted effect of over 15% in size)
In short: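 Agonist-mode confirmation run against 3.0 uM final nilutamide: compounds titrated at 15 concentrations onto MDA-kb2 MMTV-luciferase reporter cells. Luminescence measured with ONE-Glo following 16 hr incubation, 37C, 0% CO2.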

[19] = molecular target: Thyrotropin-releasing hormone receptor (Homo sapiens) (UniProt P34981); experiment: qHTS assay to identify small molecule agonists of the thyrotropin-releasing hormone receptor (TRHR) signaling pathway (AID 1346891; calls by dose curve;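 note: HEK293 cells expressing TRHR with calcium dye readout; series mostly up to about 58 µM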)
In short: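 Agonist-mode calcium mobilisation screen: TRHR-transfected HEK293 cells cultured overnight (18 h), dye-loaded for 2 h at 37 °C, exposed to compounds, and monitored by fluorescence for 3 min.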

[20] = molecular target: Estrogen receptor (Homo sapiens) (UniProt P03372); experiment: qHTS assay to identify small molecule agonists of the estrogen receptor alpha (ER-alpha) signaling pathway in the presence of an antagonist (AID 1259383; calls by dose curve; note: top concentration of the series differs between compounds; nearly all actives have a fitted effect of over 15% in size)
In short: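 Agonist-mode confirmation run in the presence of 10.0nM (final) ICI-182,780 antagonist. The reporter was ERE-driven luciferase in VM7Luc4E2 cells, grown in charcoal-stripped serum. Cells were exposed to 15-concentration compound series for 22hr, then ONE-Glo luminescence was read.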

Sequence of Thyrotropin receptor (Homo sapiens) (P16473 whole entry, looked up): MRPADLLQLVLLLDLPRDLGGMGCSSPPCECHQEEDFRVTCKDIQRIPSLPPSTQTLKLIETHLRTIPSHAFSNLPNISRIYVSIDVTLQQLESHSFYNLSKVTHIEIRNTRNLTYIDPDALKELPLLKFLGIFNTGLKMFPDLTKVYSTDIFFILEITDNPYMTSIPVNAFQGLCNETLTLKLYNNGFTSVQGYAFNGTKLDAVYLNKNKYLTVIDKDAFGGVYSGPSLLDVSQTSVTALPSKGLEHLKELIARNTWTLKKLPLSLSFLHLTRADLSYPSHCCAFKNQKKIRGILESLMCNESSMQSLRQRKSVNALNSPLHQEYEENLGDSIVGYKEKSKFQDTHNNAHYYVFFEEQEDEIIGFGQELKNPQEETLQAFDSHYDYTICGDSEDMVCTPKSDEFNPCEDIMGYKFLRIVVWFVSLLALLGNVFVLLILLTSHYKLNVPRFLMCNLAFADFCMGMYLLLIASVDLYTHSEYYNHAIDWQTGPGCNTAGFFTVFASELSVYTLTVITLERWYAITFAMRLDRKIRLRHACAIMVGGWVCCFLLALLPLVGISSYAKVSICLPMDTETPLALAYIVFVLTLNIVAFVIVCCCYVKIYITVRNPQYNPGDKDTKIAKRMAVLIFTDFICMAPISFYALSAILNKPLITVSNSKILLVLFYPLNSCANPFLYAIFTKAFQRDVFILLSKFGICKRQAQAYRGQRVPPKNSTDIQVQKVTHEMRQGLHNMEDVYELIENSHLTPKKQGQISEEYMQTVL
Sequence of Estrogen receptor (Homo sapiens) (P03372 whole entry, looked up): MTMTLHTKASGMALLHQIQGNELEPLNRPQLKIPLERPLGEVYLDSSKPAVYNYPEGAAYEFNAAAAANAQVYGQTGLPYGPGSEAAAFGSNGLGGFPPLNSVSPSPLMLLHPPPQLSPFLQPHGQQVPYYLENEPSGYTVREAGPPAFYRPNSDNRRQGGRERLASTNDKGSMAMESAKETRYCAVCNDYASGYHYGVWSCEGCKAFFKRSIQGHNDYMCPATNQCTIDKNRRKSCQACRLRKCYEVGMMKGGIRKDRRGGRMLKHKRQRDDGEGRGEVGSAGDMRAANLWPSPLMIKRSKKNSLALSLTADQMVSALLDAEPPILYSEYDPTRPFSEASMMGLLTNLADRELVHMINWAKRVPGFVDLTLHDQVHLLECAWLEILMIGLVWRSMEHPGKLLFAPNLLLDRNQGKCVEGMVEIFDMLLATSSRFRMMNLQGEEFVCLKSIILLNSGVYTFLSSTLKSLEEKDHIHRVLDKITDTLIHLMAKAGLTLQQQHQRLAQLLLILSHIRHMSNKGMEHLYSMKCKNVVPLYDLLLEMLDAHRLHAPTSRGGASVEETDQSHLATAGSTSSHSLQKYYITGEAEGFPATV
Sequence of Thyrotropin-releasing hormone receptor (Homo sapiens) (P34981 whole entry, looked up): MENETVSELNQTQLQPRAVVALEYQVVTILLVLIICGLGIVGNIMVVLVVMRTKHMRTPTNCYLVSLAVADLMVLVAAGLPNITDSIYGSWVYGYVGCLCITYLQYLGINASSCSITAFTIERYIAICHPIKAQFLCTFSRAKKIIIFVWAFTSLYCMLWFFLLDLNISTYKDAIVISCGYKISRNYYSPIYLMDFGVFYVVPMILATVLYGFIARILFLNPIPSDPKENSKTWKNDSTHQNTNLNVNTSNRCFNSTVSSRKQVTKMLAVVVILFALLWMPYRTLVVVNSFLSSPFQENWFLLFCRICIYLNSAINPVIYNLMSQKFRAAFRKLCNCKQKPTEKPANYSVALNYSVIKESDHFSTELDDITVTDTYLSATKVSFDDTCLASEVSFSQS
Sequence of Estrogen receptor beta (Homo sapiens) (Q92731 whole entry, looked up): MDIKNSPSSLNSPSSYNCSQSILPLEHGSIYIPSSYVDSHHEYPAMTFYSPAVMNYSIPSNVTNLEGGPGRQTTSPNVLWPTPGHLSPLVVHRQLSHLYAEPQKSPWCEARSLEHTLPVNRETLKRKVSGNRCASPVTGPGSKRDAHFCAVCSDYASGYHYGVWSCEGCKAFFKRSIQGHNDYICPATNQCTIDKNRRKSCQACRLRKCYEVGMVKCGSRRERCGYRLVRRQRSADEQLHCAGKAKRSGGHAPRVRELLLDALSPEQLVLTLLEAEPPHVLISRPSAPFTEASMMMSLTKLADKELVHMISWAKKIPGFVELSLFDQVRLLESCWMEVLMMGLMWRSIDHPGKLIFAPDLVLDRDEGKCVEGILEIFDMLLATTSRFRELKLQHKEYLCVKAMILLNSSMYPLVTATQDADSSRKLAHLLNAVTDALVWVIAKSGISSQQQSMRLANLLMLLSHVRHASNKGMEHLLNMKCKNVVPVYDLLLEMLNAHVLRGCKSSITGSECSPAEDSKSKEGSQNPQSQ
Sequence of Progesterone receptor (Homo sapiens) (P06401 whole entry, looked up): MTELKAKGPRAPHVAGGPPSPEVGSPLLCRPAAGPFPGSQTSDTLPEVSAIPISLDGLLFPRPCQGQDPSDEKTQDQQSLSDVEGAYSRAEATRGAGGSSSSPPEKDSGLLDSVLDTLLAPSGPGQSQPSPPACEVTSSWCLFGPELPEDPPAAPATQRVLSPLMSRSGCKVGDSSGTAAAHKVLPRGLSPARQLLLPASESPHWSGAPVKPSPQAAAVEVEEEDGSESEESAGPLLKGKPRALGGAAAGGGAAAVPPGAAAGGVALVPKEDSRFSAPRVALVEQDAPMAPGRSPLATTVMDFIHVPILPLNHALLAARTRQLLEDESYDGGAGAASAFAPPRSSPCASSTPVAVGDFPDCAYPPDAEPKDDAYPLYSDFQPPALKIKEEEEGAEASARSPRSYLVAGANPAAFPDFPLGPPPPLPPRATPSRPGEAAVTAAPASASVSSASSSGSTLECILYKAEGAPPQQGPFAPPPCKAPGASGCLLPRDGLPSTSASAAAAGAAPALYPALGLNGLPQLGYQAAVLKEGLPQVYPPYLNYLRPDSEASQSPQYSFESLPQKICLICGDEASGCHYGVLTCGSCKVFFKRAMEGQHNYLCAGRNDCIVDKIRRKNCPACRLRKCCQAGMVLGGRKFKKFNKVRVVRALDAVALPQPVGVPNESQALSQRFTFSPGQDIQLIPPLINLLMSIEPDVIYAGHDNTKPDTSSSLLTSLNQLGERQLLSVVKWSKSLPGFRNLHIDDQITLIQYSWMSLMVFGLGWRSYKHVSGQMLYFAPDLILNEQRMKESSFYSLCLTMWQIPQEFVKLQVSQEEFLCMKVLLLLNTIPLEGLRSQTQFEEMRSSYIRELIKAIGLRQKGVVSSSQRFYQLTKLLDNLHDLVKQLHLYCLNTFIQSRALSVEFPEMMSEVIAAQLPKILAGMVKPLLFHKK
Sequence of Androgen receptor (Homo sapiens) (P10275 whole entry, looked up): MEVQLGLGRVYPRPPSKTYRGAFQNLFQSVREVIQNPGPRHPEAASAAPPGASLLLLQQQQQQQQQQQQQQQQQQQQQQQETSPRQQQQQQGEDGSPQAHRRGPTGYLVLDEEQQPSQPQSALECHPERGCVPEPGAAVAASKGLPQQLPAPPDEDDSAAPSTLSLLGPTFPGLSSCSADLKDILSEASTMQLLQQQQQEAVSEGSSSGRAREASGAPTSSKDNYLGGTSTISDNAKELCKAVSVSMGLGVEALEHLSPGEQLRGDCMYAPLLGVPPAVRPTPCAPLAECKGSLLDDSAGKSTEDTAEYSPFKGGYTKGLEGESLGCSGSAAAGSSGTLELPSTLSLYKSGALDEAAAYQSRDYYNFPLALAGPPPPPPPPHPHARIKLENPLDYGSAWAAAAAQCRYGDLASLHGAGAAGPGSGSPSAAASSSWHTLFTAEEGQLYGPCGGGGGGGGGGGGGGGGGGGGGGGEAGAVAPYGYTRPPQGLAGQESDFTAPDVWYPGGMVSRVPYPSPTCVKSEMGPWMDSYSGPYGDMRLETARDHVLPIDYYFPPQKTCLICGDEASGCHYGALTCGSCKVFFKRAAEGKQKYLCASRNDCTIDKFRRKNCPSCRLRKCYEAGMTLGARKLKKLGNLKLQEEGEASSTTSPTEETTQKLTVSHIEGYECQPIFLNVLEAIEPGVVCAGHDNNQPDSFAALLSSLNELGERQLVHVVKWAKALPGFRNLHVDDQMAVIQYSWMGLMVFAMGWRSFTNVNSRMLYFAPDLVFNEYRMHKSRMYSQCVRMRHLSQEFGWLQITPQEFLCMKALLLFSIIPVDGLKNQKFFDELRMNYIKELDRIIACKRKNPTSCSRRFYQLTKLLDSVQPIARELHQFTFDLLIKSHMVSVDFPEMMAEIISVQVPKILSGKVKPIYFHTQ

| Compound | Potency [1] | Potency [2] | Potency [3] | Potency [4] | Potency [5] | Potency [6] | Potency [7] | Potency [8] | Potency [9] | Potency [10] | Potency [11] | Potency [12] | Potency [13] | Potency [14] | Potency [15] | outcome [16] | Potency [17] | Potency [18] | Potency [19] | Potency [20] |
| --- | --- | --- | --- | --- | --- | --- | --- | --- | --- | --- | --- | --- | --- | --- | --- | --- | --- | --- | --- | --- |
| CC(=O)C(Cl)C(=O)N(C)C (stereo not given) | inactive | inactive | inactive | inactive | inactive | inactive | inactive | inactive | inactive | inactive | inactive | inactive | inactive | inactive | inactive | inactive | inactive | – | – | – |
| COc1ccc2c(c1OC)C(=O)O[C@@H]2[C@H]1c2cc3c(cc2CCN1C)OCO3 | inactive | inactive | inactive | inactive | inactive | inactive | inactive | inactive | 6.05 µM (active) | inactive | inactive | inactive | inactive | inactive | inactive | inactive | – | inactive | inactive | – |
| CCN(CC)CCN1C(=O)CN=C(c2ccccc2F)c2cc(Cl)ccc21 | inactive | inactive | inactive | inactive | inactive | inactive | inactive | – | – | – | – | inactive | – | inactive | – | inactive | inactive | – | inactive | inactive |
| Cc1cnc2c(C(=O)O)c(Cl)ccc2c1 | inactive | inactive | inactive | inactive | inactive | inactive | – | – | inactive | inactive | inactive | inactive | inactive | inactive | inactive | inactive | inactive | – | inactive | – |
| COc1cnc(OC)n2nc(NS(=O)(=O)c3c(OCC(F)F)cccc3C(F)(F)F)nc12 | inactive | inactive | inactive | inactive | inactive | inactive | inactive | inactive | inactive | inactive | inactive | inactive | inactive | inactive | inactive | – | inactive | – | – | – |
| CC(Cl)CCl (stereo not given) | inactive | inactive | inactive | inactive | inactive | inactive | inactive | inactive | inactive | inactive | – | inactive | inactive | inactive | inactive | – | – | – | – | inactive |
| O=C(Cl)c1ccccc1F | inactive | inactive | inactive | inactive | inactive | – | inactive | inactive | inactive | inactive | inactive | inactive | inactive | inactive | inactive | inactive | – | – | – | inactive |
| Clc1ccc(C(Cl)(Cl)Cl)cc1Cl | inactive | inactive | inactive | – | inactive | inactive | – | – | inactive | inactive | inactive | inactive | inactive | inactive | – | – | inactive | – | inactive | inactive |
| CC(C)N(C(=O)SC/C(Cl)=C/Cl)C(C)C | inactive | inactive | – | inactive | inactive | inactive | inactive | inactive | inactive | inactive | inactive | inactive | inactive | inactive | inactive | inactive | – | – | – | inactive |
| O=Cc1ccccc1 | inactive | inactive | inactive | inactive | inactive | – | inactive | inactive | inactive | inactive | inactive | inactive | – | inactive | inactive | inactive | – | – | inactive | – |
| CSC1=N[C@@](C)(c2ccccc2)C(=O)N1Nc1ccccc1 | 2.43 µM (active) | inactive | 27.3 µM (active) | 30.6 µM (active) | – | – | – | – | – | inactive | 43.3 µM (active) | – | – | – | inactive | inactive | inactive | – | – | – |
| CC1CN1 (stereo not given) | inactive | inactive | inactive | – | inactive | inactive | inactive | – | inactive | inactive | inactive | inactive | inactive | inactive | inactive | inactive | – | – | – | inactive |
| CCC[CH2][Sn]([CH2]CCC)([O]C(C)=O)[O]C(C)=O | 2.19 µM (active) | inactive | 0.174 µM (active) | 0.978 µM (active) | 0.276 µM (active) | – | inactive | – | – | – | 0.195 µM (active) | – | 0.978 µM (active) | inactive | – | – | – | – | – | inactive |
| [O]=[Cr][O][Cr]=[O] | inactive | inactive | inactive | – | inactive | inactive | – | – | – | inactive | inactive | inactive | inactive | inactive | inactive | inactive | inactive | – | – | – |
| CN/C(=N\[N+](=O)[O-])NCc1cnc(Cl)s1 | inactive | inactive | inactive | inactive | inactive | – | – | – | – | inactive | inactive | inactive | inactive | inactive | – | inactive | – | – | – | inactive |
| C#CCO | inactive | inactive | inactive | inactive | inactive | – | inactive | – | – | inactive | inactive | inactive | inactive | inactive | inactive | inactive | inactive | – | inactive | inactive |
| CCOP(=O)(OCC)Oc1cc(C)nc(C(C)C)n1 | inactive | inactive | inactive | inactive | inactive | – | inactive | – | inactive | inactive | inactive | inactive | inactive | – | inactive | inactive | inactive | – | inactive | – |
| Oc1cc(Cl)c(Cl)c(Cl)c1Cl | 26.7 µM (active) | inactive | 13.4 µM (active) | – | – | inactive | inactive | inactive | – | inactive | 21.2 µM (active) | inactive | inactive | – | inactive | – | – | inactive | inactive | inactive |
